For seven compounds, outcome and AC50 results are on record in PubChem BioAssay (EPA / NIEHS).

Each structure is given as a SMILES string. The source made the active and inactive calls. Rule for the calls: active = hit-call score of the fitted dose curve at least 0.9, where 1 is the maximum; inactive = score below 0.9.

Experiment [1] can be described thus: ATG_GLI_CIS: Attagene CIS-FACTORIAL HepG2 Assay for human Zinc Finger Protein GLI1 (AID 2282945). Conditions: HepG2, Attagene cis-factorial reporter mRNA, GLI element; actives raise or lower the signal. The method in brief: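 HepG2 cells transiently transfected with cis-promoter multiplexed reporter units report endogenous transcription factor activity. After 24 h chemical exposure, reporter mRNA was quantified by RT-PCR, 6-FAM labelling, HpaI digestion and capillary electrophoresis, with bidirectional fitting against DMSO.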

Experiment [2] in a line: ATG_GRE_CIS: Attagene CIS-FACTORIAL HepG2 Assay for human Glucocorticoid Response Elements (GRE) (AID 2282947). Conditions: HepG2 GRE cis-reporter, Attagene multiplex mRNA; actives raise or lower the signal. The method in brief: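 HepG2 cells transiently transfected with multiple cis-promoter reporter units measure endogenous TF activity; 24 h compound exposure. Reporter mRNA quantified by RT-PCR, FAM labelling, HpaI digestion and capillary electrophoresis; bidirectional fit vs DMSO baseline.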

Experiment [3] in a line: ATG_ISRE_CIS: Attagene CIS-FACTORIAL HepG2 Assay for human Interferon Regulatory Factor 1 (IRF1) binding to an Interferon-Stimulated Response Element (ISRE) (AID 2282948). Conditions: HepG2 ISRE cis-reporter (Attagene), mRNA transcription readout; actives raise or lower the signal. The method in brief: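 Transiently transfected HepG2 cells carrying cis-element reporter units, dosed 24 hours. Reporter mRNA quantified by RT-PCR, fluorescent primer extension, HpaI digestion and capillary electrophoresis. Bidirectional fitting relative to DMSO.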

The nature of experiment [4]: ATG_M_32_CIS: Attagene CIS-FACTORIAL HepG2 Assay for M32 Transcription Factor (Internal Marker) (AID 2282949).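 Note: background control marker of the multiplexed CIS panel rather than a real target.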 As to conditions: HepG2 Attagene cis-factorial M32 reporter, mRNA; actives raise or lower the signal. The method in brief:
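Following 24 h chemical exposure of HepG2 cells transiently expressing cis-promoter reporter constructs, reporter transcript levels were determined by RT-PCR with fluorescent labelling and capillary electrophoresis, then fitted bidirectionally against DMSO.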

The nature of experiment [5]: ATG_M_06_CIS: Attagene CIS-FACTORIAL HepG2 Assay for M06 Transcription Factor (Internal Marker) (AID 2282950). Conditions: HepG2 Attagene CIS-FACTORIAL M06 internal marker reporter; actives raise or lower the signal. The method in brief: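 Terse: HepG2, transient MRTU transfection (FuGene 6), 24 h dosing; total RNA, oligo(dT) RT, PCR, FAM label, HpaI cut, capillary electrophoresis; bidirectional fit vs DMSO baseline; background-control endpoint.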

For experiment [6], the target named is Hypoxia-inducible factor 1-alpha (Homo sapiens) (UniProt Q16665). Nature of the experiment: ATG_HIF1a_CIS: Attagene CIS-FACTORIAL HepG2 Assay for human Hypoxia Inducible Factor 1 (HIF1A) (AID 2282951). As to conditions: HepG2 Attagene cis-factorial HIF1a reporter transcription; actives raise or lower the signal. The method in brief:
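HepG2 cells transiently transfected with multiplexed cis-promoter reporter units; reporter mRNA read 24 h after dosing by RT-PCR, 6-FAM primer-extension labelling, HpaI digestion and capillary electrophoresis. Bidirectional fit versus DMSO baseline.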

Experiment [7] has as its target Heat shock factor protein 1 (Homo sapiens) (UniProt Q00613). Nature of the experiment: ATG_HSE_CIS: Attagene CIS-FACTORIAL HepG2 Assay for human Heat Shock Transcription Factor 1 (HSE) (AID 2282953). As to conditions: HepG2 HSE cis-reporter, Attagene RNA transcription; actives raise or lower the signal. The method in brief:
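Read-out: fluorescence of reporter-specific RT-PCR fragments separated by capillary electrophoresis. HepG2 carrying transfected cis-element reporter units; 24 h dosing; activity fitted in both directions relative to DMSO baseline.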

Experiment [8] in a line: ATG_MRE_CIS: Attagene CIS-FACTORIAL HepG2 Assay for human Metal Responsive Element (MRE) (AID 2282954). As to conditions: HepG2 MRE cis-reporter transcription, Attagene multiplex; actives raise or lower the signal. The method in brief:
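HepG2 cells transiently transfected with multiple cis-element reporter units measure endogenous MTF1-driven transcription. After 24 h compound exposure, reporter mRNA is quantified by RT-PCR with 6-FAM labelling, HpaI digestion and capillary electrophoresis; bidirectional fits versus DMSO.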

Experiment [9] is described as follows: ATG_PBREM_CIS: Attagene CIS-FACTORIAL HepG2 Assay for human Phenobarbital-responsive Enhancer Module (PBREM) (AID 2282955). Conditions: HepG2 PBREM cis-reporter, Attagene multiplexed transcription; actives raise or lower the signal. The method in brief: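 HepG2 cells transiently transfected with multiple cis-regulated reporter transcription units; endogenous factor activity at the PBREM element measured as reporter mRNA 24 h after dosing, via RT-PCR and capillary electrophoresis of fluorescent fragments; bidirectional fitting versus DMSO.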

The target in experiment [10] is Paired box protein Pax-6 (Homo sapiens) (UniProt P26367). Nature of the experiment: ATG_Pax6_CIS: Attagene CIS-FACTORIAL HepG2 Assay for human Paired Box 6 (PAX6) (AID 2282956). As to conditions: HepG2 CIS-FACTORIAL PAX6 reporter transcription, RNA readout; actives raise or lower the signal. The method in brief:
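HepG2 cells transiently transfected with cis-promoter-driven multiplexed reporter units sensing endogenous transcription factor activity; 24 h chemical exposure. Reporter mRNA quantified by RT-PCR, 6-FAM labelling, HpaI digestion and capillary electrophoresis; bidirectional fit versus DMSO baseline.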

A short description of experiment [11]: ATG_PXRE_CIS: Attagene CIS-FACTORIAL HepG2 Assay for human Pregnane X Receptor Element (PXRE) (AID 2282957). Conditions: HepG2 Attagene CIS-FACTORIAL PXRE reporter, mRNA; actives raise or lower the signal. The method in brief: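 Transiently transfected HepG2 cells were dosed and incubated for 24 h. RNA was then isolated, DNase-treated, reverse-transcribed and reporter sequences amplified. Labeled, HpaI-digested fragments were quantified by capillary electrophoresis against DMSO.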

Experiment [12] is described as follows: ATG_RORE_CIS: Attagene CIS-FACTORIAL HepG2 Assay for human RAR-related Orphan Receptor Element (RORE) (AID 2282959). As to conditions: HepG2 Attagene cis-factorial RORE reporter, mRNA; actives raise or lower the signal. The method in brief:
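HepG2 cells transiently transfected with multiple cis-element reporter transcription units, exposed to chemical for 24 h. Reporter mRNA quantified by RT-PCR, 6-FAM primer-extension labeling, HpaI digestion and capillary electrophoresis; bidirectional fit versus DMSO baseline.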

A short description of experiment [13]: ATG_Sox_CIS: Attagene CIS-FACTORIAL HepG2 Assay for human SRY-box transcription factor (SOX) (AID 2282960). Conditions: HepG2 Attagene cis-factorial SOX reporter, mRNA; actives raise or lower the signal. The method in brief: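 HepG2 cells transiently transfected with cis-element-driven multiple reporter transcription units, dosed 24 h; reporter mRNA measured by RT-PCR, FAM labelling, HpaI digestion and capillary electrophoresis. Bidirectional fit versus DMSO baseline.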

The nature of experiment [14]: ATG_SREBP_CIS: Attagene CIS-FACTORIAL HepG2 Assay for human Sterol Regulatory Element Binding (SREBP) (AID 2282962). As to conditions: HepG2 Attagene cis-factorial SREBP reporter, mRNA; actives raise or lower the signal. The method in brief:
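HepG2 cells transiently transfected with multiplexed cis-promoter reporter units sensing endogenous transcription factors; reporter mRNA measured 24 h after dosing by RT-PCR, 6-FAM labeling, HpaI digestion and capillary electrophoresis. Bidirectional fit versus DMSO.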

The target of experiment [15] is Signal transducer and activator of transcription 3 (Homo sapiens) (UniProt P40763). Nature of the experiment: ATG_STAT3_CIS: Attagene CIS-FACTORIAL HepG2 Assay for human Signal Transducer and Activator of Transcription 3 (STAT3) (AID 2282963). Conditions: HepG2, Attagene cis-factorial STAT3 reporter transcription; actives raise or lower the signal. The method in brief:
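HepG2 cells transiently transfected with cis-element-driven multiple reporter transcription units; after 24 h chemical exposure, reporter mRNA measured by RT-PCR, 6-FAM primer-extension labelling, HpaI digestion and capillary electrophoresis. Bidirectional fitting versus DMSO baseline.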

The nature of experiment [16]: ATG_TA_CIS: Attagene CIS-FACTORIAL HepG2 Assay for human TA Basal Promoter (AID 2282964). Conditions: HepG2 Attagene CIS-factorial TA basal promoter reporter; actives raise or lower the signal. The method in brief:
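Transfected HepG2, 24 h compound exposure; RNA → RT-PCR → FAM primer extension → HpaI cut → CE fluorescence. Gain/loss-of-signal fitted against DMSO negative control. Background-control readout.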

Experiment [17] in a line: ATG_PPRE_CIS: Attagene CIS-FACTORIAL HepG2 Assay for human Peroxisome Proliferator-activated Response Element (PPRE) (AID 2282958). As to conditions: HepG2 PPRE cis-element reporter, Attagene transcription factor profiling; actives raise or lower the signal. The method in brief: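 HepG2 cells transiently transfected with multiplexed cis-element reporter units measure endogenous transcription factor activity. After 24 h compound exposure, reporter mRNA is quantified by RT-PCR, 6-FAM labeling, HpaI digestion and capillary electrophoresis; bidirectional fits are made against DMSO baseline.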

For experiment [18], the target named is Transcription factor Sp1 (Homo sapiens) (UniProt P08047). Nature of the experiment: ATG_Sp1_CIS: Attagene CIS-FACTORIAL HepG2 Assay for human Specificity Protein 1 (Sp1) (AID 2282961). Conditions: HepG2 Sp1 cis-reporter transcription, actives raise or lower the signal. The method in brief:
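HepG2 cells transiently transfected with multiple reporter transcription units driven by cis-regulatory elements; Sp1-responsive reporter mRNA measured 24 h after dosing by RT-PCR and capillary electrophoresis fluorescence, fitted bidirectionally against DMSO baseline.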

Experiment [19] concerns the target Hepatocyte nuclear factor 6 (Homo sapiens) (UniProt Q9UBC0). Nature of the experiment: ATG_HNF6_CIS: Attagene CIS-FACTORIAL HepG2 Assay for human Hepatocyte Nuclear Factor 6 (HNF6) (AID 2282952). Conditions: HepG2 Attagene cis-factorial HNF6 reporter transcription; actives raise or lower the signal. The method in brief: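 Reporter mRNA induction or loss in HepG2 after 24 h exposure; transient cis-MRTU transfection; fragments quantified by capillary electrophoresis; bidirectional analysis, DMSO as negative control.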

Signal transducer and activator of transcription 3 (Homo sapiens), sequence (P40763 whole entry, looked up): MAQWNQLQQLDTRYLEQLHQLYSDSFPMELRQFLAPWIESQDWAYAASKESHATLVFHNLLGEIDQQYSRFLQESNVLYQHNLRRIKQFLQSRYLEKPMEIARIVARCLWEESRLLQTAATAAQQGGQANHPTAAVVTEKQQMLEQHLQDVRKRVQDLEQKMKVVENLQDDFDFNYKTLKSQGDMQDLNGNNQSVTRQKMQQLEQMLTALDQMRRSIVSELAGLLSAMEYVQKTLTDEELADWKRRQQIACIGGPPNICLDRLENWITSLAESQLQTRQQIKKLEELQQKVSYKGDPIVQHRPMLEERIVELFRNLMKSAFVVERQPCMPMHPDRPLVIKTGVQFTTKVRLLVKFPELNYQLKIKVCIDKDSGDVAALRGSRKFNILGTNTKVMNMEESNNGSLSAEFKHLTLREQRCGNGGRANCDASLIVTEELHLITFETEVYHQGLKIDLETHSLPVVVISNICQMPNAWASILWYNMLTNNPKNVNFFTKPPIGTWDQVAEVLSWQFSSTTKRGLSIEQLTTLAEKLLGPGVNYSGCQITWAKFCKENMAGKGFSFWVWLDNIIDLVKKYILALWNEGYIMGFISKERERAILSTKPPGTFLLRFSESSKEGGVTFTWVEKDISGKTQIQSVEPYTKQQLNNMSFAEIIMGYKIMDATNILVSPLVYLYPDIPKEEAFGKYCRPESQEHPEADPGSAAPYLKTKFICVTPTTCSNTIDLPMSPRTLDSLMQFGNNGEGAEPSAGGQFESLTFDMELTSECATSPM
Hypoxia-inducible factor 1-alpha (Homo sapiens), sequence (Q16665 whole entry, looked up): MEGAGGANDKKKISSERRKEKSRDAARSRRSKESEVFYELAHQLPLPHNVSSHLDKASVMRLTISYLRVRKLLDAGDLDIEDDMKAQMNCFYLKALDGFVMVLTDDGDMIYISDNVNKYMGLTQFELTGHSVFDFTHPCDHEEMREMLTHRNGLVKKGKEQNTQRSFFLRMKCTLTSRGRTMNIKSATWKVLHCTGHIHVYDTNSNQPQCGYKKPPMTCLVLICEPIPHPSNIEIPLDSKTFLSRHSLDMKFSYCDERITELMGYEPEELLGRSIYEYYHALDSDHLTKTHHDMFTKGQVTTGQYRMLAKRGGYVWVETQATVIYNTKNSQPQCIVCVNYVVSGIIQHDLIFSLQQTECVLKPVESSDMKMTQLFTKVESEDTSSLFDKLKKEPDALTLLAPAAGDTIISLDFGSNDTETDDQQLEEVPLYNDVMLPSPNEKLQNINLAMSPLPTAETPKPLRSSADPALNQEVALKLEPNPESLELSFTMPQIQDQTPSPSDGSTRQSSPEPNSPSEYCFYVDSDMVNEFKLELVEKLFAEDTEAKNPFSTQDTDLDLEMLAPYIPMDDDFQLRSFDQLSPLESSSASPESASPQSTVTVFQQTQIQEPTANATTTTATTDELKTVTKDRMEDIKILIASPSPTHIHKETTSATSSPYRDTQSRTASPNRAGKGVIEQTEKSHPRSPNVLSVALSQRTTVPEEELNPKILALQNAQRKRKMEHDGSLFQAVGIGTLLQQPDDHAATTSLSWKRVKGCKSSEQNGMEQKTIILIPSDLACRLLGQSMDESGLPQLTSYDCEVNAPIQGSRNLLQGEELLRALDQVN
Paired box protein Pax-6 (Homo sapiens), sequence (P26367 whole entry, looked up): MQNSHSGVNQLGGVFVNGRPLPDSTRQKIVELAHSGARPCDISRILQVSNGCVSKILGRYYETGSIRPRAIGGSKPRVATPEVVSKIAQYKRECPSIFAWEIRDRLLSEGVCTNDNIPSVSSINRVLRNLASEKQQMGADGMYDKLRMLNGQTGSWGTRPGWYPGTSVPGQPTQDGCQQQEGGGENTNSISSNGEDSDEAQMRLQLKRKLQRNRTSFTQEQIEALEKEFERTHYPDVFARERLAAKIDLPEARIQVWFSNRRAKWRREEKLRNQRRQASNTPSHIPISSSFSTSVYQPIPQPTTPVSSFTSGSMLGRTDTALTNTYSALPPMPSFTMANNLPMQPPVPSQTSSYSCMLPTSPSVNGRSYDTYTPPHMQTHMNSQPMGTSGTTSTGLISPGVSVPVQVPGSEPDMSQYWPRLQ
Hepatocyte nuclear factor 6 (Homo sapiens), sequence (Q9UBC0 whole entry, looked up, the tested form may be a part): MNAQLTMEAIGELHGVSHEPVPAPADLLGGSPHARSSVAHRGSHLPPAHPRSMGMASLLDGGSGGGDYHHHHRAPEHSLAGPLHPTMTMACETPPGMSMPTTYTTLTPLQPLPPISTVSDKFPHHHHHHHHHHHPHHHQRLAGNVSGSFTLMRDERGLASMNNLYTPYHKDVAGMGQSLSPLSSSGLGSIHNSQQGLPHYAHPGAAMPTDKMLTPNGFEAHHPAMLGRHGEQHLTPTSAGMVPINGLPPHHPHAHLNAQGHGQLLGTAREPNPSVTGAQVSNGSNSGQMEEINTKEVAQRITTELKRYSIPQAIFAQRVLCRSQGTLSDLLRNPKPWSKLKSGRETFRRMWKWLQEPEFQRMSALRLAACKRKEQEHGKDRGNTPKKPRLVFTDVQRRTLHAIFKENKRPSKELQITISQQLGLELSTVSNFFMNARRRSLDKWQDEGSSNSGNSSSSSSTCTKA
Heat shock factor protein 1 (Homo sapiens), sequence (Q00613 whole entry, looked up, the tested form may be a part): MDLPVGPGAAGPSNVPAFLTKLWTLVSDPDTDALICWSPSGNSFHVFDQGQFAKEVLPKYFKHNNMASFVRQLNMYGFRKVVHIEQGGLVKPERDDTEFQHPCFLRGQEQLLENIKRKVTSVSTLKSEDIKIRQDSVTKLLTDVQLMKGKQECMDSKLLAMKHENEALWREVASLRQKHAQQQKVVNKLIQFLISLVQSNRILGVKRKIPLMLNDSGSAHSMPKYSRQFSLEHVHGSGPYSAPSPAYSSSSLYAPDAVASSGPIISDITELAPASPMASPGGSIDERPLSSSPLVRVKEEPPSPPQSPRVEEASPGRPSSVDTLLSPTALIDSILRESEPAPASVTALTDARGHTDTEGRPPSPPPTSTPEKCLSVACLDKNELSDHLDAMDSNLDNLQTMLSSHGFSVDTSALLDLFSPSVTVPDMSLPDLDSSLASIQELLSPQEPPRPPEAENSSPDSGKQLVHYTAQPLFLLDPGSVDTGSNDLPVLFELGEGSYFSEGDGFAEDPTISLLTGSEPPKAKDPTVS
Transcription factor Sp1 (Homo sapiens), sequence (P08047 whole entry, looked up): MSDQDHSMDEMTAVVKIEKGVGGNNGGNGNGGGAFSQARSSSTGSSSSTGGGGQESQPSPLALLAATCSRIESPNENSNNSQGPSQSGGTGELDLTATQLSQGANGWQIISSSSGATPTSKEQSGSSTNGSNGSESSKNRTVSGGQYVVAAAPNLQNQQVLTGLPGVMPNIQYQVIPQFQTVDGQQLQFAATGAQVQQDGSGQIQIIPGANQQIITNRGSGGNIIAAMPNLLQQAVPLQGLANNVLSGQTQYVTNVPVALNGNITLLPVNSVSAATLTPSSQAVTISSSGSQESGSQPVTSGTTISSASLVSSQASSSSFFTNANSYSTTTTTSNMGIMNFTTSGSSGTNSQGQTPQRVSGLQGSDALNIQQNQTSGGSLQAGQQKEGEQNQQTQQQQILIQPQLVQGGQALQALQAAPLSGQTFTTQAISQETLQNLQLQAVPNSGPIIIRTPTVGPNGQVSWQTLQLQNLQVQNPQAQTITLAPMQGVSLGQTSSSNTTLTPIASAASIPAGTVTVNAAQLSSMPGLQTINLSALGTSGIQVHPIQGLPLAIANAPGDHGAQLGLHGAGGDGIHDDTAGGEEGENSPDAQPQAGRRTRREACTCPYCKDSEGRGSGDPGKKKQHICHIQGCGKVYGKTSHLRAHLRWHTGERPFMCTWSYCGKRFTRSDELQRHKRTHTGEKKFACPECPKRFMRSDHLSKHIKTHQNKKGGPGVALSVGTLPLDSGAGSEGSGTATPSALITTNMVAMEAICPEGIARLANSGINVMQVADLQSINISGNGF

With `CCCCCCCCCO`, the compound was called inactive in [1], in experiment [2], in [3], in [4], in experiment [5] and in experiment [6]. Further, the compound was called inactive in experiment [7], in [8], in [9], in [10], in experiment [11] and in [12]. Moreover, the compound was classed as inactive in [13], in [14], in [15] and in experiment [16].
On to `Cc1cccc(O)c1`, for which the result in experiment [1], in experiment [2], in experiment [3], in [4], in experiment [5] and in experiment [6] was inactive. Further, the call in experiment [7], in [8], in [9], in experiment [10], in experiment [11] and in experiment [17] was inactive. In addition, the outcome in [12], in experiment [13], in [18], in experiment [14], in [15] and in experiment [16] was inactive.
On to `CCCCCCCCCCCCN1CCOCC1`, for which the result in experiment [1], in [2], in experiment [3], in [4], in experiment [5] and in experiment [6] was inactive. Also, the outcome in experiment [7], in [8], in [11], in experiment [17], in [12] and in experiment [13] was inactive. In addition, the result in experiment [18], in experiment [14], in [15] and in experiment [16] was inactive.
`CCCCC1CCCCC(=O)O1` (stereo unspecified): the compound was classed as inactive in experiment [1], in experiment [2], in [3], in experiment [4], in [5] and in experiment [6]. Also, the compound was called inactive in experiment [19], in experiment [8], in [9], in experiment [10], in [11] and in [12]. Also, the result in [13], in experiment [18], in experiment [14], in [15] and in experiment [16] was inactive. For the same compound, the AC50 (usually the concentration giving half of the maximal activity seen) in experiment [17] is 44.3 µM (active).
For the compound `CC(C)=CCCC(C)=CC(=O)O`, the compound was called inactive in experiment [1], in experiment [2], in experiment [3], in [4], in [5] and in experiment [6]. Further, the compound was classed as inactive in experiment [19], in experiment [7], in experiment [8], in experiment [12], in experiment [13] and in experiment [14]. Moreover, the compound was classed as inactive in experiment [15] and in experiment [16]. The AC50 in experiment [11] is 29.8 µM (active).
`CCCCN(CCO)CCO`: the outcome in experiment [1], in experiment [2], in [3], in [4], in experiment [5] and in [6] was inactive. The compound was called inactive in [7], in experiment [8], in [9], in [10], in experiment [11] and in experiment [12]. In addition, the call in experiment [13], in experiment [18], in experiment [15] and in [16] was inactive.
`CC(C)Cc1ccc(C(C)C(=O)O)cc1` (stereo unspecified): the outcome in experiment [1], in [2], in experiment [3], in experiment [4], in [5] and in experiment [19] was inactive. Also, the compound was called inactive in [7], in [8], in experiment [9], in experiment [10], in experiment [11] and in experiment [12]. In addition, the outcome in experiment [13], in [14], in [15] and in experiment [16] was inactive. The AC50 in experiment [17] is 34.4 µM (active).
